# Experimental data taken from PubChem BioAssay (EPA / NIEHS).
# Inconclusive results are not listed. The source made the active and inactive calls. Rule for the calls: active = hit-call score of the fitted dose curve at least 0.9, where 1 is the maximum; inconclusive = response in the unintended direction; inactive = score below 0.9.
# Target: human Casein Kinase 1-delta (CK1D), CSNK1D (gene 1453) (UniProt P48730)
# Assay: NVS_ENZ_hCK1D: NovaScreen (NVS) Enzymatic Assay for human Casein Kinase 1-delta (CK1D) (AID 2283148)
# Summary of the method: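 Recombinant human CK1-delta, cell-free; fluorescent substrate with electrophoretic mobility-shift separation of product, read 1 h after dosing. Single 25 uM duplicate screen, then concentration-response up to 50 uM; loss of signal vs DMSO.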
# Sequence of human Casein Kinase 1-delta (CK1D), CSNK1D (gene 1453) (P48730 whole entry, looked up): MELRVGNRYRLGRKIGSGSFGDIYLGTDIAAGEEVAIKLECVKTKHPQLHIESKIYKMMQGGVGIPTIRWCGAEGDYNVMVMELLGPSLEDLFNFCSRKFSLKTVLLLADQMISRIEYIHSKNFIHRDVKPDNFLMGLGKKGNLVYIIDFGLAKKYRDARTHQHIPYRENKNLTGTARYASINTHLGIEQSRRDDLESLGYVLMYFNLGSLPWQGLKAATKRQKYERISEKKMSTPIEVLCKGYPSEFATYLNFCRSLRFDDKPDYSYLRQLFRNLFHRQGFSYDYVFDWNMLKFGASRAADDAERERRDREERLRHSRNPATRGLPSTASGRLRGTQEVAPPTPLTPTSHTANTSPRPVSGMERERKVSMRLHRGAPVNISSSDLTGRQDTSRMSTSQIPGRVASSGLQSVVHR
row,SMILES,outcome
1,CCNc1nc(Cl)nc(NC(C)C)n1,inactive
2,CCCCC(CC)COC(=O)c1ccccc1C(=O)OCC(CC)CCCC (configuration not stated),inactive
3,CCNc1nc(Cl)nc(NCC)n1,inactive

# Target: human Esterase Plasma (ES), BCHE (gene 590) (UniProt P06276)
# Sequence (P06276 whole entry, looked up): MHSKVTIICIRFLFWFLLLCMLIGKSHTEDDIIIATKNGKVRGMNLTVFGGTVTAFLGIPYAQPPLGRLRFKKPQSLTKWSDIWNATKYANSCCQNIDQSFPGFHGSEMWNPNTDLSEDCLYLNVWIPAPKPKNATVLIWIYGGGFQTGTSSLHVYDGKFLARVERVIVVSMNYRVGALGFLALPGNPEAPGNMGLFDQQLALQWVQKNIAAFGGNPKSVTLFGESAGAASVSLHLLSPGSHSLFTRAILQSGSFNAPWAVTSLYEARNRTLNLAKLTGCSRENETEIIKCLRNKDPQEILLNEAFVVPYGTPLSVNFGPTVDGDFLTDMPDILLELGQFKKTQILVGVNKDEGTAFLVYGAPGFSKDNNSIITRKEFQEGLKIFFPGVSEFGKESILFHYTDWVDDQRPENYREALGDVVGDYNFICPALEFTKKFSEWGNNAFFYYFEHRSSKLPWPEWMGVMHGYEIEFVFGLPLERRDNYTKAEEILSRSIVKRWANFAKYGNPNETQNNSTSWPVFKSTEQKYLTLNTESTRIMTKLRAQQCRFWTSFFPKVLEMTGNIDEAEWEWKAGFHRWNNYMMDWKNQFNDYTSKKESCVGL
# Assay: NVS_ENZ_hES: NovaScreen (NVS) Enzymatic Assay for human Esterase Plasma (ES) (AID 2283157)
# Method: NVS_ENZ_hES is a biochemical, single-readout assay that uses extracted gene-proteins from Human plasma in a cell-free assay. Measurements were taken 0.25 hour after chemical dosing in a 96-well plate.NVS_ENZ_hES is one of one assay component(s) measured or calculated from the NVS_ENZ_hES assay. It is designed to make measurements of enzyme activity, a form of enzyme reporter, as detected with absorbance signals by Colorimetric technology.Data from the assay component NVS_ENZ_hES was analyzed into 1 assay endpoint. This assay endpoint, NVS_ENZ_hES, was analyzed in the positive analysis fitting direction relative to DMSO as the negative control and baseline of activity. Using a type of enzyme reporter, loss-of-signal activity can be used to understand changes in the enzymatic activity as they relate to the gene BCHE. Furthermore, this assay endpoint can be referred to as a primary readout, because this assay has produced multiple assay endpoints where this one serves a enzymatic activity function. To generalize the intended target to other relatable targets, this assay endpoint is annotated to the esterase intended target family, where the subfamily is pseudocholinesterase.
# Binding assays used specific radioligands (tritiated, iodinated) with non-radioactive competitive displacement ligands in agonist or antagonist protocols (as indicated) and various reference compounds and inhibitors to titrate specific binding to receptors and transporters. Most enzyme assays (CYPs, kinases, phosphatases, proteases, HDACs) used recombinant protein and specific substrates (fluorescence mostly, some colorimetric and radioactive) and inhibitors, followed by a biochemical separation of substrate and product. All assays for the biochemical HTS were initially run in duplicate at a single concentration (10 uM for CYP450 assays and 25 uM for all others). Assay-chemical combinations meeting a pre-defined threshold (e.g., 30% inhibition and other criteria defined below) were then run in singleton concentration-response format with maximum concentration of 20 uM for CYPs and 50 uM for all others. Each assay was run with positive and negative controls, and concurrent controls on every plate. The follow-up (secondary) screen tested active chemical-pairs in concentration series, as well as a few additional assays not tested in the primary screen, some selected negative inactives, and several cases re-run in the concentration series for confirmatory purposes.
SMILES,AC50,outcome
CNC(=O)ON=CC(C)(C)SC,11.1 µM (active),–
CS/C(C)=N/OC(=O)N(C)SN(C)C(=O)O/N=C(\C)SC,3.07 µM (active),–
CCOC(=O)C(Cl)Cc1cc(-n2nc(C)n(C(F)F)c2=O)c(F)cc1Cl (configuration not stated),–,inactive
COP(=S)(OC)Oc1nc(Cl)c(Cl)cc1Cl,–,inactive
COC(=O)C=C(C)OP(=O)(OC)OC,13.4 µM (active),–
CC1=C(C(=O)Nc2ccccc2)SCCO1,23.6 µM (active),–

# Target: human Fibroblast Growth Factor Receptor 1 (FGFR1), FGFR1 (gene 2260) (UniProt P11362)
# Sequence (P11362 whole entry, looked up): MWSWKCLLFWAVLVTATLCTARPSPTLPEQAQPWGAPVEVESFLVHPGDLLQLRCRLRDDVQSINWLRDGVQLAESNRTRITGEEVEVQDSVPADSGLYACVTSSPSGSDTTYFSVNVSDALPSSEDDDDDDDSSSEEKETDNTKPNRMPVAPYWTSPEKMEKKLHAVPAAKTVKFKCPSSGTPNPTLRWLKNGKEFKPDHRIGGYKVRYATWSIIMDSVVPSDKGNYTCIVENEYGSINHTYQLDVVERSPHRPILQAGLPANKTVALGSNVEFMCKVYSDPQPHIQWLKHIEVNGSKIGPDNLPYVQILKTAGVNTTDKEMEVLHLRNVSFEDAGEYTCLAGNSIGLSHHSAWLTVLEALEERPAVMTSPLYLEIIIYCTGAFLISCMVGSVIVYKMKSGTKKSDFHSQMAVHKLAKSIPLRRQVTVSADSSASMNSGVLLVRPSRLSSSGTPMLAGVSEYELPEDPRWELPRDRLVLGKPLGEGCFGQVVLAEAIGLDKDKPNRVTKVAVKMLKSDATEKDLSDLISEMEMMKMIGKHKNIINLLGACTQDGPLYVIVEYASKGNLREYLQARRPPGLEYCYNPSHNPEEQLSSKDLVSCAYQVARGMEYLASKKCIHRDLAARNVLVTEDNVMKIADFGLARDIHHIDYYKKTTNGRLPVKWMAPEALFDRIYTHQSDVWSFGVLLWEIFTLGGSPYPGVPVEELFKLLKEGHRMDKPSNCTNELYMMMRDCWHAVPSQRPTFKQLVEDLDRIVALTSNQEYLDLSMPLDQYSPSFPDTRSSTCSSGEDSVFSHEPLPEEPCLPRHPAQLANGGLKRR
# Assay: NVS_ENZ_hFGFR1: NovaScreen (NVS) Enzymatic Assay for human Fibroblast Growth Factor Receptor 1 (FGFR1) (AID 2283159)
# Summary of the method: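 Cell-free recombinant kinase with fluorescent substrate, product separated by electrophoretic mobility shift; read 1 hour after dosing, loss of signal relative to DMSO. Initial screen in duplicate at 25 uM, actives followed in concentration series.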
row,SMILES,outcome
1,N#Cc1nn(-c2c(Cl)cc(C(F)(F)F)cc2Cl)c(N)c1S(=O)C(F)(F)F (configuration not stated),inactive
2,CCOC(=O)C(Cl)Cc1cc(-n2nc(C)n(C(F)F)c2=O)c(F)cc1Cl (configuration not stated),inactive
3,CCCCNC(=O)OCC#CI,inactive
